Measurements as given in PubChem BioAssay (Tox21).
Inconclusive results are not listed. Active and inactive are the calls of the source. Unless noted, calls follow the shape of the full dose curve.

Key:
[1] = Nuclear factor erythroid 2-related factor 2/antioxidant responsive element (Nrf2/ARE) small molecule agonists: qHTS cell viability counter screen in human keratinocytes (AID 1919968; active = well fitted curve in the direction sought with a large enough effect in the repeat runs; an effect the other way counts as inactive or inconclusive; also: nearly all actives have a fitted effect of over 55% in size)
In short: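 After a 5 h attachment period, ARE-reporter keratinocytes were dosed with compounds in DMSO and then cultured 23 h at 37 C. Cell viability came from CellTiter-Fluor signal read after a further 1 h.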

[2] = Nuclear factor erythroid 2-related factor 2/antioxidant responsive element (Nrf2/ARE) small molecule agonists: luciferase reporter gene qHTS assay in human keratinocytes (AID 1919969); also: nearly all actives have a fitted effect of over 35% in size
[3] = target: Gonadotropin-releasing hormone receptor (Homo sapiens) (UniProt P30968); test: Human gonadotropin-releasing hormone receptor (GnRHR) small molecule agonists, calcium flux assay in GnRHR-HEK293 cells (AID 1920063); also: nearly all actives have a fitted effect of over 35% in size
In short: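 We seeded human GnRHR-expressing HEK293 cells for 18 hours, loaded them with calcium dye for an hour at 37 C, added test compounds, and recorded fluorescence intensity kinetically for three minutes.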

[4] = target: KiSS-1 receptor (Homo sapiens) (UniProt Q969F8); test: Human kisspeptin (KISS1R) small molecule agonists, calcium flux assay in KISS1R-HEK293 cells (AID 1920064; active = well fitted curve in the direction sought with a large enough effect in the repeat runs; an effect the other way counts as inactive or inconclusive)
In short: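 Kinetic calcium assay, 1 s sampling over 3 min at Ex/Em 480/540, in HEK293 cells engineered with human KISS1R; compounds delivered in DMSO after 1 h dye loading.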

[5] = G protein-coupled receptor (GPCR) small molecule agonists, calcium flux assay: HEK293 wild type cell line counter screen (AID 1920065)
In short: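 Calcium-sensitive dye, loaded 1 h at 37 C into cells cultured 18 h, reports compound-evoked calcium release as fluorescence (Ex/Em 480/540), measured over 3 min. Agonist mode; 15-point titrations, triplicate.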

[6] = p53 small molecule agonists, cell-based qHTS assay with human liver microsomes (AID 1963577);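 also: p53 response element beta-lactamase reporter cells with liver microsomes plus NADPH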
In short: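 With metabolic activation: human liver microsomes (0.5 mg/mL final) plus NADPH (0.5 mg/mL final) added alongside compounds to p53RE-bla cells; 16 h 37 C exposure; beta-lactamase read by LiveBLAzer fluorescence.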

[7] = p53 small molecule agonists, cell-based qHTS assay with rat liver microsomes (AID 1963578)
In short: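 Metabolic activation by rat liver microsomes and NADPH, each 0.5 mg/mL final, added right after compounds to p53RE-bla reporter cells (4,000/well, plated 5 h earlier). 16 h at 37 C, then LiveBLAzer substrate for 2 h at room temperature in the dark; fluorescence read-out.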

[8] = p53 small molecule agonists, cell-based qHTS assay with human liver microsomes: qHTS cell viability counter screen (AID 1963579); also: nearly all actives have a fitted effect of over 45% in size
In short: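 Metabolic activation used human liver microsomes and NADPH, both 0.5 mg/mL final, over 16 hours at 37 C on p53RE-bla cells (4,000/well). Cytotoxicity measured by CellTiter-Glo luminescence, 30 min at room temperature.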

[9] = p53 small molecule agonists, cell-based qHTS assay with rat liver microsomes: qHTS cell viability counter screen (AID 1963580); also: nearly all actives have a fitted effect of over 45% in size
In short: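 In HCT-116 cells carrying a p53 response element-bla reporter, compounds were metabolically activated in situ by rat liver microsomes with NADPH over 16 h. Cell ATP content then served as the cytotoxicity measure.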

[10] = p53 small molecule agonists, cell-based qHTS assay: qHTS cell viability counter screen (AID 1963581); also: nearly all actives have a fitted effect of over 45% in size
In short: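 Following 5 h attachment, HCT-116 p53RE-bla cells took up compound for 16 h at 37 C; the reporter was read with B/G FRET substrate (2 h RT), and viability then via CellTiter-Glo ATP luminescence.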

[11] = target: 5-hydroxytryptamine receptor 2A (Homo sapiens) (UniProt P28223); test: 5-hydroxytryptamine receptor 2A (HTR2A) small molecule agonists, cell-based qHTS assay (AID 1963587); also: nearly all actives have a fitted effect of over 30% in size
In short: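 HTR2A-CHO cells, plated 18 h at 37 C/5% CO2, dye-loaded 1 h at 37 C; compounds in DMSO added by pin tool (agonist mode). Intracellular calcium flux read as kinetic fluorescence on FDSS over 2 min at 1 s intervals.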

[12] = target: Muscarinic acetylcholine receptor M1 (Homo sapiens) (UniProt P11229); test: Cholinergic receptor muscarinic 1 (CHRM1) small molecule antagonists, cell-based qHTS assay (AID 1963588); also: nearly all actives have a fitted effect of over 40% in size; also: potency is read from the fitted curve at half-maximal effect
In short: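 CHRM1-CHO calcium-flux assay, antagonist mode. Cells were seeded 18 h, dye-loaded 1 h at 37 C and given compound for 5 min at RT, then acetylcholine was added at 50nM. FDSS fluorescence was read 3 min; 15 concentrations, three runs.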

[13] = target: Muscarinic acetylcholine receptor M1 (Homo sapiens) (UniProt P11229); test: Cholinergic receptor muscarinic 1 (CHRM1) small molecule agonists, cell-based qHTS assay (AID 1963589); also: nearly all actives have a fitted effect of over 35% in size
In short: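 Measures agonist-induced intracellular calcium rise. Stable human CHRM1 CHO line, 1 h dye load at 37 C, compounds from DMSO, kinetic fluorescence read.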

[14] = cAMP Responsive Elements (CRE) small molecule antagonists, cell-based qHTS assay (AID 1963591; active = well fitted inhibition curve with a large enough effect in the signal ratio in the repeat runs, not every such curve was filed as active; the % refers to the signal ratio)
In short: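 HEK293T cells carrying a CRE-driven beta-lactamase reporter receive compound and NKH477 (0.25 uM final) for 3 h. Fluorescence from LiveBLAzer B/G FRET substrate is read after 2 h at room temperature.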

[15] = target: Beta-2 adrenergic receptor (Homo sapiens) (UniProt P07550); test: Adrenergic beta2 receptor (ADRB2) small molecule antagonists, cell-based qHTS assay (AID 1963592); also: series mostly up to about 92 µM; nearly all actives have a fitted effect of over 50% in size
In short: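 Cells (CHO, stable ADRB2 overexpression) incubated 18-20hr at 37C; compounds added from DMSO; agonist mix (1nM isoproterenol, 100uM IBMX, 25uM Ro-20-1724) added; 0.5hr RT; d2-cAMP and anti-cAMP-cryptate added; 1hr RT; 665/615 nm read.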

[16] = target: D(2) dopamine receptor (Homo sapiens) (UniProt P14416); test: Dopamine D2 receptor (DRD2) small molecule antagonists, cell-based qHTS assay (AID 1963595; active = well fitted inhibition curve with a large enough effect in the signal ratio in the repeat runs, with a control signal flat; the % refers to the signal ratio)
In short: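 HEK293 cells stably expressing DRD2 were preincubated with 0.1 mM Ro20-1724, then with compound for 10 min at room temperature. Cells were stimulated with 200 nM NKH477 plus 12 nM quinpirole for 30 min, and cAMP was read by HTRF.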

[17] = cAMP Responsive Elements (CRE) small molecule agonists, cell-based qHTS assay (AID 1963590)
In short: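 A CRE-responsive beta-lactamase reporter in HEK 293T cells was used. Treatment ran 3 h at 37 C; detection used LiveBLAzer B/G FRET substrate for 2 h at room temperature.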

[18] = target: D(2) dopamine receptor (Homo sapiens) (UniProt P14416); test: Dopamine D2 receptor (DRD2) small molecule agonists, cell-based qHTS assay (AID 1963594); also: nearly all actives have a fitted effect of over 35% in size
In short: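 HEK293 cells stably expressing DRD2 were cultured 24 h at 37 C, then given Ro20-1724 (0.1 mM final) and compounds for 10 min at room temperature. NKH477 (200nM) was then added for 30 min. cAMP was read by HTRF.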

[19] = p53 small molecule agonists, cell-based qHTS assay (AID 1963582; active = well fitted activation curve with a large enough effect in the signal ratio in the repeat runs, not every such curve was filed as active; the % refers to the signal ratio)
In short: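 In this cell-based concentration-response screen, a p53 response element drives beta-lactamase; cells received DMSO-borne compounds after 5 h culture and were incubated a further 16 h before FRET substrate development.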

[20] = target: 5-hydroxytryptamine receptor 2A (Homo sapiens) (UniProt P28223); test: 5-hydroxytryptamine receptor 2A (HTR2A) small molecule antagonists, cell-based qHTS assay (AID 1963586); also: nearly all actives have a fitted effect of over 45% in size
In short: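 Antagonist-mode intracellular calcium assay: DOI (4 nM) added after 5 min compound pre-incubation at room temperature to dye-loaded HTR2A-CHO cells. Fluorescence followed for 3 min, sampled every second.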

Measured: Potency

Sequence of D(2) dopamine receptor (Homo sapiens) (P14416 whole entry, looked up): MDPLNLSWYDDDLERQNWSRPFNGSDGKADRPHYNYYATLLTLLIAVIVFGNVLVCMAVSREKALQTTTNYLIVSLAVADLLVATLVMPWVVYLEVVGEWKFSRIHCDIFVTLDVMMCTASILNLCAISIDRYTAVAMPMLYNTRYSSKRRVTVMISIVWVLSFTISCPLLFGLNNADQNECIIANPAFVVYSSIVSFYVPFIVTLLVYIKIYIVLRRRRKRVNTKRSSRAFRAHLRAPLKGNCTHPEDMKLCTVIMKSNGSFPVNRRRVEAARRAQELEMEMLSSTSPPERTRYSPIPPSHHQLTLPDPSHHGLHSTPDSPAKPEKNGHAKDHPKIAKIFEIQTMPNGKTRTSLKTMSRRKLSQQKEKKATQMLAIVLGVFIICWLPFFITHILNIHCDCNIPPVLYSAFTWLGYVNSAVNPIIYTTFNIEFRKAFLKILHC
Sequence of 5-hydroxytryptamine receptor 2A (Homo sapiens) (P28223 whole entry, looked up): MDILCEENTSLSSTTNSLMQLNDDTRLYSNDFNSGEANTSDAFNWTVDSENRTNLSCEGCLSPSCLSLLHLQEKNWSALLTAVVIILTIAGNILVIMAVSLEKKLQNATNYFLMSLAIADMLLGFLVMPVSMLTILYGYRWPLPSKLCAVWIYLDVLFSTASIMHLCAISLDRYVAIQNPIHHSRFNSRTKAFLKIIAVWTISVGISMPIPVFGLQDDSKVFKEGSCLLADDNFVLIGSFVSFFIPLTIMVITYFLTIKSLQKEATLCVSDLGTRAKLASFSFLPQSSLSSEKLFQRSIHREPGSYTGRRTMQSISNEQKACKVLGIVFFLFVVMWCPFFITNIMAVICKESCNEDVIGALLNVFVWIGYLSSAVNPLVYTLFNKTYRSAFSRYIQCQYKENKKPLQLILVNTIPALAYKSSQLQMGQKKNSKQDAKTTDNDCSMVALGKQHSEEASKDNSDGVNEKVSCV
Sequence of KiSS-1 receptor (Homo sapiens) (Q969F8 whole entry, looked up): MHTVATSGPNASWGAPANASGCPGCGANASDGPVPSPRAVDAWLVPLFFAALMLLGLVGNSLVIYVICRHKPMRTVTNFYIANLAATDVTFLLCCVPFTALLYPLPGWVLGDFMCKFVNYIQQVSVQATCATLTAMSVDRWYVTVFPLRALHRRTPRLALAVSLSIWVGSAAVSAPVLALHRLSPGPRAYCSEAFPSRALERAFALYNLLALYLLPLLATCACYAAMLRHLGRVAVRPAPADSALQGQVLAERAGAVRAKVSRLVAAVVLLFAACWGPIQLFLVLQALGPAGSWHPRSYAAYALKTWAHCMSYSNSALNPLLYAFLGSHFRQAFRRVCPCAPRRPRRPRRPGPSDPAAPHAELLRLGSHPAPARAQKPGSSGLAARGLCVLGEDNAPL
Sequence of Muscarinic acetylcholine receptor M1 (Homo sapiens) (P11229 whole entry, looked up): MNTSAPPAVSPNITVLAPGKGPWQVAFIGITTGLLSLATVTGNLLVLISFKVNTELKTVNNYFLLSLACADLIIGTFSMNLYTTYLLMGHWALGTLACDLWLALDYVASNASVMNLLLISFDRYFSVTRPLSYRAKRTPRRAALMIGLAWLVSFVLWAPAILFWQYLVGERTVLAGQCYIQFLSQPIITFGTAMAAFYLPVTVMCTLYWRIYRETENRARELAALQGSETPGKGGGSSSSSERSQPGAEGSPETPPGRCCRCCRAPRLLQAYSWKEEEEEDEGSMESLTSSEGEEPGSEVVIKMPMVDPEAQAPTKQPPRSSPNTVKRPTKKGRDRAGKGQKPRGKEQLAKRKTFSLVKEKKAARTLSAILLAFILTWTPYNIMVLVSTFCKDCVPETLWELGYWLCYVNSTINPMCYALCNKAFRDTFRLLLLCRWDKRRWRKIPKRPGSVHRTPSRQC
Sequence of Gonadotropin-releasing hormone receptor (Homo sapiens) (P30968 whole entry, looked up): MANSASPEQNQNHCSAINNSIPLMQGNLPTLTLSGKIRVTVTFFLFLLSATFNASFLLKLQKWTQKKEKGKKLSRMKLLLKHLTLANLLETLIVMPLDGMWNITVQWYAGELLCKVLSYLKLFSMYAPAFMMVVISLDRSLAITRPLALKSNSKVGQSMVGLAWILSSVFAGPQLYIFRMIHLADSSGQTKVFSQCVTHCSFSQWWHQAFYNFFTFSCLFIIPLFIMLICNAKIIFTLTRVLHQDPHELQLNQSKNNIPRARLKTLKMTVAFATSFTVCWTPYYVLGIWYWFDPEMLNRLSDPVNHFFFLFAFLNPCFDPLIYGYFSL
Sequence of Beta-2 adrenergic receptor (Homo sapiens) (P07550 whole entry, looked up): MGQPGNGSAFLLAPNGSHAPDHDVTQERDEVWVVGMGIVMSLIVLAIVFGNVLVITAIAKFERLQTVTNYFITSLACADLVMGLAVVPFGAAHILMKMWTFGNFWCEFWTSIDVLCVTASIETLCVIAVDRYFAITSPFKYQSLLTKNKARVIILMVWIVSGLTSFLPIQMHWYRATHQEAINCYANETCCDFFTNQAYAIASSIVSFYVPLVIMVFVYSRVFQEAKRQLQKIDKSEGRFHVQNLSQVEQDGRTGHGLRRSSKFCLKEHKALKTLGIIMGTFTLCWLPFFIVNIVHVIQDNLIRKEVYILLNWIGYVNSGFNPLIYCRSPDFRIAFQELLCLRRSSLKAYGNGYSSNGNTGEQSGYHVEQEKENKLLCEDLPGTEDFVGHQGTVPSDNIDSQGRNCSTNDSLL

COC(=O)C1=C(C)NC(C)=C(C(=O)OCCN2CCN(C(c3ccccc3)c3ccccc3)CC2)C1c1cccc([N+](=O)[O-])c1 (stereo unspecified)
not listed: [17] | [18] | [19] | [20]
inactive: all other assays above

C#C[C@]1(OC(C)=O)CC[C@H]2[C@@H]3CCC4=C[C@@H](OC(C)=O)CC[C@@H]4[C@H]3CC[C@@]21C
not listed: [11] | [12] | [13] | [14] | [19] | [20]
inactive: all other assays above

CCCCCCCCOc1ccccc1C(=O)Nc1ccc(C(=O)OCC[N+](C)(CC)CC)cc1
not listed: [11] | [12] | [14] | [15] | [16] | [17] | [19] | [20]
inactive: all other assays above

CCN1CCCC1CNC(=O)c1cc(S(=O)(=O)CC)c(N)cc1OC (stereo unspecified)
not listed: [14] | [16] | [18] | [19] | [20]
inactive: all other assays above

CCNC(=O)C(C)OC(=O)Nc1ccccc1 (stereo unspecified)
not listed: [11] | [12] | [15] | [19] | [20]
inactive: all other assays above

O[C@@H](COc1cccc2ncccc12)CN1CCN(C2c3ccccc3[C@@H]3[C@H](c4ccccc42)C3(F)F)CC1 (stereo partly specified)
active: [12] 3.65 µM
not listed: [14] | [17] | [19] | [20]
inactive: all other assays above

CCC(C(=O)OCCN1CCOC(c2ccccc2)C1C)c1ccccc1 (stereo unspecified)
not listed: [12] | [19] | [20]
inactive: all other assays above

CCCCC(CC)COC(=O)COc1ccc(Cl)cc1C (stereo unspecified)
not listed: [10] | [14]
inactive: all other assays above

C=CCSSCCC
not listed: [10] | [14]
inactive: all other assays above
